Assay results taken from PubChem BioAssay AID1159580 (chemical genetic matrix, 2015).
Where “and” joins values, the source holds several entries; their conditions need not be identical. Identical values can stand only once. In all, about 5,500 compounds went through this assay and about 2,000 (36%) were called active. Another 18% or so got no clear call; they are omitted. Rule as the data show it: active = normalized growth mostly below about 0.91 (no sharp cut-off); inconclusive = no clear call, values can overlap the other calls; inactive = mostly above about 0.92. Some of the results follow.

Test: chemical genetic growth profiling, strain panel (AID 1159580);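 also: tested at 20 µM; growth read once vehicle control cultures reached saturation at 30 °C; 1 = growth at the plate median or of vehicle wells; lower values mean less growth of the strain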
Settings: S. cerevisiae deletion strains, growth OD

Measured: normalized growth

Nc1nc2ncc(CNc3ccc(C(=O)N[C@@H](CCC(=O)O)C(=O)O)cc3)nc2c(=O)[nH]1
inactive: locus YAL021C, strain ccr4, active compounds read low 0.993 | locus YAL026C, strain drs2, active compounds read low 1.01 | locus YAL030W, strain snc1, active compounds read low 0.998 | locus YBL061C, strain skt5, active compounds read low 1 | locus YBR009C, strain hhf1, active compounds read low 1.01 | locus YBR021W, strain FUR4, active compounds read low 1.04 | locus YBR023C, strain chs3, active compounds read low 0.995 | locus YBR171W, strain sec66, active compounds read low 0.996 | locus YBR229C, strain ROT2, active compounds read low 0.992 | locus YBR231C, strain swc5, active compounds read low 0.996 | locus YBR279W, strain paf1, active compounds read low 0.996 | locus YCL011C, strain gbp2, active compounds read low 1 | locus YCL016C, strain dcc1, active compounds read low 0.998 | locus YCL029C, strain bik1, active compounds read low 0.976 | locus YCL061C, strain MRC1, active compounds read low 0.998 | locus YCL069W, strain vba3, active compounds read low 1 | locus YCR088W, strain abp1, active compounds read low 1 | locus YDL005C, strain med2, active compounds read low 1 | locus YDL035C, strain GPR1, active compounds read low 0.995 | locus YDL040C, strain nat1, active compounds read low 0.995 | locus YDL074C, strain BRE1, active compounds read low 0.993 | locus YDL101C, strain DUN1, active compounds read low 0.996 | locus YDL185W, strain tfp1, active compounds read low 0.956 | locus YDL192W, strain arf1, active compounds read low 0.976 | locus YDR001C, strain nth1, active compounds read low 0.997 | locus YDR069C, strain doa4, active compounds read low 0.999 | locus YDR101C, strain arx1, active compounds read low 0.982 | locus YDR137W, strain rgp1, active compounds read low 1.03 | locus YDR159W, strain sac3, active compounds read low 1.01 | locus YDR162C, strain NBP2, active compounds read low 1.02 | locus YDR195W, strain ref2 0.993 | locus YDR297W, strain sur2, active compounds read low 0.997 | locus YDR318W, strain mcm21, active compounds read low 0.99 | locus YDR334W, strain swr1, active compounds read low 1 | locus YDR335W, strain msn5, active compounds read low 0.997 | locus YDR388W, active compounds read low 0.976 | locus YDR392W, strain spt3, active compounds read low 0.941 | locus YDR502C, strain sam2, active compounds read low 0.986 | locus YEL003W, strain gim4, active compounds read low 1.01 | locus YEL037C, strain rad23, active compounds read low 1 | locus YEL061C, strain CIN8 (second series), active compounds read low 1 | locus YEL061C, strain CIN8, active compounds read low 0.988 | locus YER015W, strain faa2, active compounds read low 1 | locus YER016W, strain bim1, active compounds read low 1.01 | locus YER110C, active compounds read low 0.952 | locus YER111C, strain swi4, active compounds read low 0.985 | locus YER155C, strain BEM2 (second series), active compounds read low 1.01 | locus YER155C, strain BEM2, active compounds read low 0.986 | locus YER167W, strain BCK2, active compounds read low 0.99 | locus YFR010W, strain ubp6, active compounds read low 1.01 | locus YGL078C, strain dbp3, active compounds read low 0.998 | locus YGL086W, strain mad1, active compounds read low 0.968 | locus YGL167C, strain pmr1, active compounds read low 1 | locus YGL173C, strain kem1, active compounds read low 0.996 | locus YGL227W, strain vid30, active compounds read low 0.993 | locus YGL240W, strain doc1, active compounds read low 1.02 | locus YGL248W, strain PDE1, active compounds read low 1.01 | locus YGL253W, strain hxk2, active compounds read low 0.993 | locus YGR078C, strain PAC10, active compounds read low 1.03 | locus YGR135W, strain pre9, active compounds read low 1 | locus YGR252W, strain gcn5, active compounds read low 1.21 | locus YHR013C, strain ard1, active compounds read low 1 | locus YHR027C, strain rpn1, active compounds read low 1 | locus YHR030C, strain SLT2, active compounds read low 0.971 and 1.02 | locus YHR079C, strain IRE1 (second series), active compounds read low 0.972 | locus YHR079C, strain IRE1, active compounds read low 1.03 | locus YHR094C, strain hxt1, active compounds read low 0.989 | locus YHR129C, strain ARP1, active compounds read low 0.99 | locus YHR142W, strain chs7, active compounds read low 0.989 | locus YHR200W, strain rpn10, active compounds read low 0.985 | locus YIL066C, strain RNR3, active compounds read low 1 | locus YIL073C, strain SPO22, active compounds read low 0.922 | locus YIL125W, strain kgd1, active compounds read low 0.94 | locus YIR030C, strain dcg1, active compounds read low 0.985 | locus YJL092W, strain hpr5, active compounds read low 0.995 | locus YJL095W, strain BCK1 (second series), active compounds read low 0.992 | locus YJL095W, strain BCK1, active compounds read low 1.05 and 1.02 | locus YJL115W, strain asf1, active compounds read low 1 | locus YJL129C, strain trk1, active compounds read low 0.993 | locus YJL134W, strain LCB3, active compounds read low 0.979 | locus YJL154C, strain vps35, active compounds read low 1 | locus YJL164C, strain tpk1, active compounds read low 0.994 | locus YJL166W, strain qcr8, active compounds read low 0.995 | locus YJL168C, strain set2, active compounds read low 1.01 | locus YJL187C, strain SWE1 (second series), active compounds read low 1.01 | locus YJL187C, strain SWE1, active compounds read low 0.999 | locus YJR043C, strain POL32, active compounds read low 1.01 | locus YJR066W, strain TOR1, active compounds read low 0.959 | locus YKL009W, strain mrt4, active compounds read low 0.954 | locus YKL068W, active compounds read low 0.98 | locus YKL085W, strain MDH1 (second series), active compounds read low 0.981 | locus YKL085W, strain MDH1, active compounds read low 0.981 | locus YKL160W, strain elf1, active compounds read low 0.987 | locus YKL190W, strain CNB1, active compounds read low 0.985 | locus YKR001C, strain vps1, active compounds read low 0.975 | locus YKR026C, strain gcn3, active compounds read low 1 | locus YKR091W, strain srl3, active compounds read low 1 | locus YLL001W, strain dnm1, active compounds read low 0.967 | locus YLL026W, active compounds read low 0.997 | locus YLL041C, strain sdh2, active compounds read low 0.998 | locus YLR027C, strain aat2, active compounds read low 1 | locus YLR039C, strain RIC1, active compounds read low 0.987 | locus YLR058C, strain SHM2, active compounds read low 0.991 | locus YLR102C, strain apc9, active compounds read low 0.957 | locus YLR113W, strain HOG1, active compounds read low 1.02 | locus YLR221C, strain rsa3, active compounds read low 0.995 | locus YLR258W, strain gsy2, active compounds read low 0.998 | locus YLR262C, strain YPT6 (second series), active compounds read low 0.998 | locus YLR262C, strain YPT6, active compounds read low 1 | locus YLR268W, strain sec22, active compounds read low 0.963 | locus YLR320W, strain mms22, active compounds read low 0.992 | locus YLR330W, strain CHS5, active compounds read low 0.979 | locus YLR342W, strain FKS1 (second series), active compounds read low 1.01 | locus YLR342W, strain FKS1, active compounds read low 0.995 | locus YLR357W, strain rsc2, active compounds read low 1.01 | locus YLR370C, strain arc18, active compounds read low 0.994 | locus YLR371W, strain rom2, active compounds read low 0.98 | locus YLR384C, strain iki3, active compounds read low 1.01 | locus YLR418C, strain cdc73, active compounds read low 1.04 | locus YML016C, strain PPZ1, active compounds read low 0.989 | locus YML032C, strain rad52, active compounds read low 0.985 | locus YML120C, strain ndi1, active compounds read low 0.995 | locus YML124C, strain tub3, active compounds read low 0.991 | locus YMR058W, strain fet3, active compounds read low 1 | locus YMR078C, strain ctf18, active compounds read low 0.982 | locus YMR125W, strain sto1, active compounds read low 0.993 | locus YMR129W, active compounds read low 1 | locus YMR205C, strain PFK2, active compounds read low 0.992 | locus YMR223W, strain ubp8, active compounds read low 0.998 | locus YMR231W, strain pep5, active compounds read low 1 | locus YMR263W, strain SAP30, active compounds read low 0.995 | locus YMR307W, strain GAS1, active compounds read low 1.19 | locus YNL067W, strain RPL9B, active compounds read low 1.02 | locus YNL071W, strain lat1, active compounds read low 1 | locus YNL153C, strain GIM3, active compounds read low 1.03 | locus YNL183C, strain NPR1, active compounds read low 0.947 | locus YNL209W, strain ssb2, active compounds read low 0.998 | locus YNL233W, strain BNI4, active compounds read low 1.03 | locus YNL248C, strain rpa49, active compounds read low 0.994 | locus YNL250W, strain rad50, active compounds read low 0.981 | locus YNL271C, strain bni1, active compounds read low 0.997 | locus YNL298W, strain CLA4, active compounds read low 0.989 | locus YNL307C, strain MCK1, active compounds read low 0.98 | locus YNL322C, strain KRE1 (second series), active compounds read low 0.998 | locus YNL322C, strain KRE1, active compounds read low 0.987 | locus YNR049C, strain mso1, active compounds read low 0.999 | locus YNR052C, strain pop2, active compounds read low 0.994 | locus YOL012C, strain htz1 0.994 | locus YOL147C, strain pex11, active compounds read low 0.985 | locus YOR001W, strain rrp6, active compounds read low 0.984 | locus YOR061W, strain CKA2, active compounds read low 0.99 | locus YOR069W, strain VPS5, active compounds read low 0.981 | locus YOR070C, strain gyp1, active compounds read low 0.996 | locus YOR080W, strain dia2, active compounds read low 1 | locus YOR083W, strain WHI5, active compounds read low 0.985 | locus YOR106W, strain vam3, active compounds read low 1.02 | locus YOR136W, strain idh2, active compounds read low 0.987 | locus YOR144C, strain elg1, active compounds read low 0.987 | locus YOR184W, strain ser1, active compounds read low 0.963 | locus YOR231W, strain MKK1, active compounds read low 1.03 | locus YOR265W, strain rbl2, active compounds read low 1.01 | locus YOR270C, strain vph1, active compounds read low 0.99 | locus YOR290C, strain snf2, active compounds read low 1.02 | locus YOR316C, strain cot1, active compounds read low 0.988 | locus YPL051W, strain arl3, active compounds read low 0.997 | locus YPL078C, strain atp4, active compounds read low 0.996 | locus YPL106C, strain sse1, active compounds read low 0.963 | locus YPL240C, strain hsp82, active compounds read low 0.985 | locus YPL256C, strain CLN2, active compounds read low 1.02 | locus YPR119W, strain clb2, active compounds read low 0.976 | locus YPR141C, strain kar3, active compounds read low 0.979 | locus YPR163C, strain tif3, active compounds read low 0.993 | locus YPR167C, strain met16, active compounds read low 0.97 | strain wtn01, active compounds read low 0.971

CN(Cc1cnc2nc(N)nc(N)c2n1)c1ccc(C(=O)N[C@H](CCC(=O)O)C(=O)O)cc1
inactive: locus YAL040C, strain CLN3, active compounds read low 1 | locus YER002W, strain NOP16, active compounds read low 0.996 | locus YNL175C, strain NOP13, active compounds read low 1 | locus YNL197C, strain WHI3, active compounds read low 1.01 | locus YNL224C, strain SQS1, active compounds read low 0.981 | locus YOR083W, strain WHI5 (second series), active compounds read low 1.04 | locus YPL241C, strain CIN2, active compounds read low 0.984
